Source: PubChem BioAssay AID1159580 (chemical genetic matrix, 2015)
Out of some 5,500 compounds screened, about 2,000 (36%) were called active. About 18% were inconclusive and are not listed. Cut-off read from the data, not from the text of the source: active = normalized growth mostly below about 0.91 (no sharp cut-off); inconclusive = no clear call, values can overlap the other calls; inactive = mostly above about 0.92. The list shows a part of the results.

Test: chemical genetic growth profiling, strain panel (AID 1159580);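 note: tested at 20 µM; growth read once vehicle control cultures reached saturation at 30 °C; 1 = growth at the plate median or of vehicle wells; lower values mean less growth of the strain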
Details: S. cerevisiae deletion strains, growth OD

Measured: normalized growth

Oc1ccc([C@H]2Oc3cc(O)cc(O)c3C[C@H]2O)cc1
inactive: locus YAL021C, strain ccr4, stronger effect = lower value 0.995 | locus YAL026C, strain drs2, stronger effect = lower value 0.991 | locus YAL030W, strain snc1, stronger effect = lower value 0.988 | locus YBL061C, strain skt5, stronger effect = lower value 0.98 | locus YBR009C, strain hhf1, stronger effect = lower value 1.02 | locus YBR023C, strain chs3, stronger effect = lower value 0.99 | locus YBR171W, strain sec66, stronger effect = lower value 0.969 | locus YBR231C, strain swc5, stronger effect = lower value 0.94 | locus YBR279W, strain paf1, stronger effect = lower value 0.999 | locus YCL011C, strain gbp2, stronger effect = lower value 1.01 | locus YCL016C, strain dcc1, stronger effect = lower value 1.01 | locus YCL069W, strain vba3, stronger effect = lower value 0.981 | locus YCR088W, strain abp1, stronger effect = lower value 0.987 | locus YDL005C, strain med2, stronger effect = lower value 0.988 | locus YDL040C, strain nat1, stronger effect = lower value 0.983 | locus YDR001C, strain nth1, stronger effect = lower value 0.987 | locus YDR069C, strain doa4, stronger effect = lower value 0.952 | locus YDR137W, strain rgp1, stronger effect = lower value 0.996 | locus YDR159W, strain sac3, stronger effect = lower value 0.939 | locus YDR195W, strain ref2 0.933 | locus YDR297W, strain sur2, stronger effect = lower value 0.984 | locus YDR334W, strain swr1, stronger effect = lower value 0.976 | locus YDR335W, strain msn5, stronger effect = lower value 0.995 | locus YDR392W, strain spt3, stronger effect = lower value 0.929 | locus YEL003W, strain gim4, stronger effect = lower value 0.97 | locus YEL037C, strain rad23, stronger effect = lower value 0.982 | locus YEL061C, strain CIN8 (second series), stronger effect = lower value 0.979 | locus YER015W, strain faa2, stronger effect = lower value 0.998 | locus YER016W, strain bim1, stronger effect = lower value 0.991 | locus YER111C, strain swi4, stronger effect = lower value 0.967 | locus YER155C, strain BEM2 (second series), stronger effect = lower value 0.948 | locus YFR010W, strain ubp6, stronger effect = lower value 0.971 | locus YGL167C, strain pmr1, stronger effect = lower value 0.986 | locus YGL173C, strain kem1, stronger effect = lower value 0.977 | locus YGL227W, strain vid30, stronger effect = lower value 0.987 | locus YGL240W, strain doc1, stronger effect = lower value 0.969 | locus YGL253W, strain hxk2, stronger effect = lower value 0.956 | locus YHR013C, strain ard1, stronger effect = lower value 1.01 | locus YHR027C, strain rpn1, stronger effect = lower value 0.979 | locus YHR030C, strain SLT2, stronger effect = lower value 0.983 | locus YHR079C, strain IRE1, stronger effect = lower value 0.981 | locus YHR142W, strain chs7, stronger effect = lower value 0.993 | locus YJL092W, strain hpr5, stronger effect = lower value 0.983 | locus YJL095W, strain BCK1 (second series), stronger effect = lower value 0.977 | locus YJL095W, strain BCK1, stronger effect = lower value 0.97 | locus YJL115W, strain asf1, stronger effect = lower value 0.976 | locus YJL129C, strain trk1, stronger effect = lower value 0.978 | locus YJL154C, strain vps35, stronger effect = lower value 0.984 | locus YJL164C, strain tpk1, stronger effect = lower value 1 | locus YJL166W, strain qcr8, stronger effect = lower value 0.998 | locus YJR066W, strain TOR1, stronger effect = lower value 0.947 | locus YKL160W, strain elf1, stronger effect = lower value 1.02 | locus YKR026C, strain gcn3, stronger effect = lower value 0.968 | locus YKR091W, strain srl3, stronger effect = lower value 0.992 | locus YLL001W, strain dnm1, stronger effect = lower value 0.956 | locus YLL026W, stronger effect = lower value 0.993 | locus YLL041C, strain sdh2, stronger effect = lower value 0.983 | locus YLR027C, strain aat2, stronger effect = lower value 0.976 | locus YLR113W, strain HOG1, stronger effect = lower value 0.977 | locus YLR221C, strain rsa3, stronger effect = lower value 0.964 | locus YLR258W, strain gsy2, stronger effect = lower value 0.999 | locus YLR262C, strain YPT6 (second series), stronger effect = lower value 1 | locus YLR320W, strain mms22, stronger effect = lower value 0.982 | locus YLR342W, strain FKS1, stronger effect = lower value 0.99 | locus YLR357W, strain rsc2, stronger effect = lower value 0.949 | locus YLR370C, strain arc18, stronger effect = lower value 0.977 | locus YLR384C, strain iki3, stronger effect = lower value 0.991 | locus YML120C, strain ndi1, stronger effect = lower value 1 | locus YMR058W, strain fet3, stronger effect = lower value 0.985 | locus YMR125W, strain sto1, stronger effect = lower value 0.99 | locus YMR129W, stronger effect = lower value 0.989 | locus YMR205C, strain PFK2, stronger effect = lower value 1 | locus YMR231W, strain pep5, stronger effect = lower value 0.976 | locus YNL071W, strain lat1, stronger effect = lower value 1 | locus YNL183C, strain NPR1, stronger effect = lower value 0.956 | locus YNL209W, strain ssb2, stronger effect = lower value 1.01 | locus YNL248C, strain rpa49, stronger effect = lower value 0.956 | locus YNL322C, strain KRE1 (second series), stronger effect = lower value 0.995 | locus YNR049C, strain mso1, stronger effect = lower value 0.987 | locus YOR001W, strain rrp6, stronger effect = lower value 0.947 | locus YOR070C, strain gyp1, stronger effect = lower value 0.99 | locus YOR080W, strain dia2, stronger effect = lower value 0.974 | locus YOR083W, strain WHI5, stronger effect = lower value 1.01 | locus YOR106W, strain vam3, stronger effect = lower value 1.02 | locus YOR231W, strain MKK1, stronger effect = lower value 0.978 | locus YOR265W, strain rbl2, stronger effect = lower value 0.981 | locus YOR270C, strain vph1, stronger effect = lower value 0.958 | locus YOR290C, strain snf2, stronger effect = lower value 1.03 | locus YPL051W, strain arl3, stronger effect = lower value 0.954 | locus YPL078C, strain atp4, stronger effect = lower value 1.01 | locus YPL106C, strain sse1, stronger effect = lower value 0.982 | locus YPL240C, strain hsp82, stronger effect = lower value 0.989 | locus YPL256C, strain CLN2, stronger effect = lower value 0.967
